# Measurements as given in PubChem BioAssay (NCATS).
# “And” between values parts separate entries of the source, which are not always exact repeats. Equal entries are not always repeated. A number with no mark means an inactive call. Records with an inconclusive call do not appear. The source made the active and inactive calls. Unless noted, calls follow the shape of the dose curve; as a rule, active = well fitted curve in the direction sought with a large enough effect; inconclusive = small, poorly fitted or top-dose-only effect, or another doubt; inactive = no such curve, though single readings can be large; an effect the other way counts as inactive or inconclusive.
# Legend:
# [1] = target: Cytochrome P450 3A4 (Homo sapiens) (UniProt P08684); assay: qHTS Assay for Activators of Cytochrome P450 3A4 (AID 885); also: nearly all actives have a fitted effect of over 65% in size
# Outline: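 20nM CYP3A4 + 25uM Luciferin-PPXE (=KM), 200mM KPO4; cpd 10 min RT; NADPH regen, 60 min RT; stop w/ detection buffer, 20 min; luminescence. Normalized to 57 uM ketoconazole.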
# [2] = target: Cytochrome P450 2D6 (Homo sapiens) (UniProt P10635); assay: qHTS Assay for Inhibitors and Substrates of Cytochrome P450 2D6 (AID 891); also: nearly all actives have a fitted effect of over 60% in size; also: potency is read from the fitted curve at half-maximal effect
# Outline: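 Human CYP2D6 (5 nM) with 30 uM Luciferin-ME EGE (at Km) in 100 mM KPO4, compound preincubated 10 min, then NADPH regeneration system for 60 min at room temperature. Luciferin read by luminescence; normalized to 1.43 uM quinidine.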
# [3] = target: Cytochrome P450 2C19 (Homo sapiens) (UniProt P33261); assay: qHTS Assay for Inhibitors and Substrates of Cytochrome P450 2C19 (AID 899); also: % is scaled to controls: 0 for no effect and ±100 for the full control effect; nearly all actives have a fitted effect of over 60% in size
# Outline: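 Luminescent read-out of luciferin formed from Luciferin-H EGE (10uM, equal to KM). Enzyme 5nM in 50mM KPO4; compound added, 10 min at 37C, then NADPH regenerating system for 60 min at 37C. Full inhibition defined by 57uM ketoconazole.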
# [4] = target: Alpha-galactosidase A (Homo sapiens) (UniProt P06280); assay: Counterscreen for Glucocerebrosidase Inhibitors: qHTS Assay for Human alpha-Galactosidase at pH 4.5 (AID 992); also: 0% is about no effect
# Outline: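 Enzyme at 2 nM final was combined with compound (0.7 nM to 77 uM) and 80 uM 4-methylumbelliferyl alpha-D-galactopyranoside in 50 mM citric acid, 0.005% Tween-20, pH 4.5. After 20 min at room temperature, fluorescence was read (Ex 365/Em 440 nm); AC50 came from Hill fits.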
# [5] = target: alpha-glucosidase (Oryza sativa, rice) (UniProt Q653V4); assay: Counterscreen for Glucocerebrosidase Inhibitors: qHTS Assay for Rice alpha-Glucosidase at pH 5.0 (AID 997);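 also: 0% = full activity with enzyme and -100% = basal without enzyme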
# Outline: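 Rice alpha-glucosidase (4 nM final) with 400 uM 4-methylumbelliferyl-alpha-D-glucopyranoside in citrate buffer pH 5.0, 20 min at room temperature, stopped at pH 10; fluorescence 365/440 nm, compounds 0.7 nM–77 uM, AC50 from Hill fits.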
# [6] = Confirmation and Secondary Assay for Modulators of Hemoglobin Beta Chain Splicing at IVS2 705 locus (AID 930);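 also: HeLa cells stably expressing the EGFP-705 splicing reporter; GFP fluorescence per well restored by corrected splicing of the IVS2-705 intron in EGFP; series mostly up to about 46 µM; % of control where 0% means no effect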
# Outline: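 Per-well GFP, captured at 1 x 8 µm resolution with 488 nm excitation, served as the read-out for HeLa EGFP-705 cells incubated 2 days with test compound versus DMSO.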
# [7] = qHTS Assay for Identification of Small Molecule Agonists for Hypoxia Response Element Signaling Pathway (AID 914; active = well fitted activation curve with a large enough effect in the signal ratio, with a control signal flat, not every such curve was filed as active; the % refers to the signal ratio; also: % of control where 0% means no effect); details: ME-180 (cervical carcinoma) HRE-bla reporter, beta-lactamase ratio, CoCl2, 17 h; hits give high values
# Outline: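 In Opti-MEM containing 0.5% dialyzed FBS and 10 mM HEPES, ME-180 HRE-bla cells received a compound titration and EC50 CoCl2. They were incubated 17 hours, then CCF4-loaded 2.5 hours at room temperature before ratio reading.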
# [8] = Confirmation and Secondary Assay for Modulators of Hemoglobin Beta Chain Splicing at IVS2 654 locus (AID 910);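 also: HeLa cells stably carrying EGFP split by mutant beta-globin IVS2-654 intron; % of control where 0% means no effect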
# Outline: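 HeLa cells stably expressing EGFP interrupted by β-globin IVS2-654 intron, seeded overnight in Opti-MEM/2% FCS, then treated 2 days at 37 °C. Restored splicing read as total peak GFP intensity per well by laser scanning cytometry (488 nm excitation, 500–520 nm emission); 500 nM antisense PNA as control.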
# Cytochrome P450 3A4 (Homo sapiens), sequence (P08684 whole entry, looked up): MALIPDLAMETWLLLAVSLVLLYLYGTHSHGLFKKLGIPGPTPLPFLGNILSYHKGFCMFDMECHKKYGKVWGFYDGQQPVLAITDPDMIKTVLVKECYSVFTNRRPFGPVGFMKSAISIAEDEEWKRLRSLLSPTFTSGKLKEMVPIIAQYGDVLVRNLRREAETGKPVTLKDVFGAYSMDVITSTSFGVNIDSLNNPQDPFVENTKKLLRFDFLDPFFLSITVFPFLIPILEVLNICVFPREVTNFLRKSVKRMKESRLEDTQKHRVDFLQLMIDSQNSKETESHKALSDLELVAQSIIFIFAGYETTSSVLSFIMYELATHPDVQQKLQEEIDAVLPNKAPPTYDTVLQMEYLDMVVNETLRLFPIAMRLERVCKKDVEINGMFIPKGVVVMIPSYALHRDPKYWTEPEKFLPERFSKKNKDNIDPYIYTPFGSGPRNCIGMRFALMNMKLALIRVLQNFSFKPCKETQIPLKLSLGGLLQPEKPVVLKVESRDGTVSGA
# Cytochrome P450 2D6 (Homo sapiens), sequence (P10635 whole entry, looked up): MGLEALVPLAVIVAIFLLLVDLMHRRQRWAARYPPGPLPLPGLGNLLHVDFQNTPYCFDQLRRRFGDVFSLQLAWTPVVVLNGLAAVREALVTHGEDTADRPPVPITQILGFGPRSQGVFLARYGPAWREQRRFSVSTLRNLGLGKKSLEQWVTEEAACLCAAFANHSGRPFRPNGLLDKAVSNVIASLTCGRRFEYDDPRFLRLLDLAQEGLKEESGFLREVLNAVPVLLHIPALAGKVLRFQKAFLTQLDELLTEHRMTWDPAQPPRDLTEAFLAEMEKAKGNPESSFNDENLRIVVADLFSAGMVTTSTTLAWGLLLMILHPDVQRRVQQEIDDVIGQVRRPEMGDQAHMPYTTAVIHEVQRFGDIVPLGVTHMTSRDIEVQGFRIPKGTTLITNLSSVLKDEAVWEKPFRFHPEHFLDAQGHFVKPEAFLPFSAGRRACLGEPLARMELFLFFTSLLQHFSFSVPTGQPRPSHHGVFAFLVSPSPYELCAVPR
# Alpha-galactosidase A (Homo sapiens), sequence (P06280 whole entry, looked up): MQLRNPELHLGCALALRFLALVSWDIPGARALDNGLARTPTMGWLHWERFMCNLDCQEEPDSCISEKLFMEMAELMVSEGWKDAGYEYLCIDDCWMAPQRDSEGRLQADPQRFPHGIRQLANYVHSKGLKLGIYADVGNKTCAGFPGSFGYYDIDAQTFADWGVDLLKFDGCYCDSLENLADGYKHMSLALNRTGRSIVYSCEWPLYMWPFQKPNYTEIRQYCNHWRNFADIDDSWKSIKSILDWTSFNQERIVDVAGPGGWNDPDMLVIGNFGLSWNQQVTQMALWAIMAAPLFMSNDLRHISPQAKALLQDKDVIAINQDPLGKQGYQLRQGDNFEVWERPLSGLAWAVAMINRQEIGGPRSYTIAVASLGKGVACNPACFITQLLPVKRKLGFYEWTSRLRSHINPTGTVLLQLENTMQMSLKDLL
# Cytochrome P450 2C19 (Homo sapiens), sequence (P33261 whole entry, looked up): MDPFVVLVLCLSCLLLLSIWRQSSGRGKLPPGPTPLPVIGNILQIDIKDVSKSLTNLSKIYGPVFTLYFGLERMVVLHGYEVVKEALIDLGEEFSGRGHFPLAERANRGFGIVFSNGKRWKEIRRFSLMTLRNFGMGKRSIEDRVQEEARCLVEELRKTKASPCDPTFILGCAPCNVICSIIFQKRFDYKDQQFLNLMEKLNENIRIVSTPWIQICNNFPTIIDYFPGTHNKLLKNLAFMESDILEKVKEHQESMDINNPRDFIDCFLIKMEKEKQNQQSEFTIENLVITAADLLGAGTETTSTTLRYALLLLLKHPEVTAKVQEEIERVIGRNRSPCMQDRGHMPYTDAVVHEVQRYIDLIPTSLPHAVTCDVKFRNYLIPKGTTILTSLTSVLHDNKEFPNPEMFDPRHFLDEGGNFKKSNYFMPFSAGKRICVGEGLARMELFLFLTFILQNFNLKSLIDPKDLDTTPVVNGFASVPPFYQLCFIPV
structure (smiles),measurement,setting,value
C/C(CCN1CCCc2nc(C)c(C)cc21)=N\OC[C@@H](C)[C@H](OCc1ccccc1)C(C)C,"activity change, positive = activation",[1],-46.3% [at 11.4 µM]
CC(=O)OC[C@H]1O[C@@H](O/N=C(\C)CCN2CCCc3nc(C)c(C)cc32)[C@H](OC(C)=O)[C@@H](OC(C)=O)[C@H]1OC(C)=O,"activity change, positive = activation",[1],-36.5% [at 11.4 µM]
same,Potency,[2],3160 nM (active)
FC(F)(F)c1ccc(C2[C@H]3CN(Cc4ccc(-c5ccccc5)cc4)[C@H](c4ccccc4)C34CC2(c2cccnc2)C4)cc1 (some centres undefined),Potency,[1],inactive
CCc1cc2c(nc1CC)CCN(CC/C(C)=N/O[C@@H](C)CN1CCCc3nc(C)c(C)cc31)C2,"activity change, positive = activation",[1],-50.2% [at 11.4 µM]
same,Potency,[2],3980 nM (active)
O=C(NCCC[N+]1=CC=N[C@H]1c1ccccc1)N1CCCc2nc(-c3ccc(Br)cc3)ccc21,"activity change, positive = activation",[1],-35.8% [at 11.4 µM]
same,Potency,[2],79.4 nM (active)
COC(=O)NC(/C(C(=O)OC)=C(\C)NCc1ccccc1)c1ccc2ccccc2c1 (centres undefined),"activity change, positive = activation",[1],-55.9% [at 11.4 µM]
same,Potency,[2],2000 nM (active)
CC1CCC2C(=O)OC(CO)CN2C1c1ccc(Br)cc1 (centres undefined),"activity change, positive = activation",[1],-46.2% [at 11.4 µM]
same,Potency,[2],inactive
CC(C)(C)N1C(=O)[C@H]2[C@@H]3[C@H](O)[C@H](O)CC(=O)[C@H]3CC[C@H]2C1=O,Potency,[3],inactive
Cc1cc(N2CCOCC2)nc2ccc(NC(=O)C3CCCCC3)cc12,outcome,[4],inactive
same,outcome,[5],inactive
CN1C2CC(OC(=O)C(CO)c3ccccc3)C[C@@H]1[C@H]1OC21 (some centres undefined),outcome,[6],inactive
COC(=O)C/C=C\[C@@H](C)[C@@H]1C=C[C@H](OC(C)=O)[C@H](COC(C)=O)O1,activation,[7],1.52%
CC(C)=CCC/C(C)=C/CO/N=C1/C[C@@H](O)[C@@H](O)[C@@H]2[C@@H]3C(=O)N(c4cccc(Oc5ccccc5)c4)C(=O)[C@H]3CC[C@H]12,activation,[7],7.14%
CCc1nnc(NC(=O)c2ccc(NS(=O)(=O)c3ccccc3)cc2)s1,outcome,[4],inactive
same,outcome,[5],inactive
CC(C)C(=O)N[C@@H]1CCCN1C(=O)/C=C\c1ccccc1,activation,[7],12.7%
CCN1C(=O)[C@H]2[C@@H]3[C@H](O)[C@H](O)CC(=O)[C@H]3CC[C@H]2C1=O,activation,[7],-3.64% and -8.67%
CO[C@H]1COC(=O)[C@H](C)COC(=O)[C@H](C)NC(=O)C/C=C\[C@H]1C,activation,[7],5.98%
C/C(CCN1CCCc2nc(C)c(C)cc21)=N\O[C@@H](C)c1cn([C@@H]2COC[C@@H]2O)nn1,activation,[7],8.15%
COC(=O)C/C=C\[C@@H](C)[C@H]1C=C[C@H](O)[C@@H](CO)O1,activation,[7],10.7%
CCN1C(=O)[C@H]2[C@H]3[C@H](O)[C@H](O)C/C(=N/OCc4ccccc4)[C@@H]3CC[C@@H]2C1=O,activation,[7],-12.3%
COc1ccc(COC(=O)N/N=C2/C[C@@H](O)[C@@H](O)[C@@H]3[C@@H]4C(=O)N(Cc5ccc6c(c5)OCO6)C(=O)[C@H]4CC[C@@H]23)cc1,activation,[7],0.811%
CC(C)[C@@H](OCc1ccccc1)[C@H](C)/C=N\OC[C@@H](O)[C@@H]1O[C@@H]2OC(C)(C)O[C@@H]2[C@H]1O,activation,[7],7%
CC(C)(C)Oc1ccccc1Nc1nc(NCCO)nc(N2CCCC2)n1,outcome,[4],inactive
same,outcome,[5],inactive
CC(C)C(=O)N[C@H]1CCCN1C(=O)/C=C\c1ccccc1,activation,[7],4.87%
CCCCCCCCCN1C[C@H](O)[C@@H](O)[C@H](O)[C@H]1CO,outcome,[4],inactive
same,outcome,[5],inactive
CO[C@H]1COC(=O)[C@@H](C)COC(=O)[C@H](C)NC(=O)C/C=C\[C@H]1C,activation,[7],-4.15%
CC(C)[C@@H](OCc1ccccc1)[C@H](C)/C=N\OC[C@@H](C)[C@H](OCc1ccccc1)C(C)C,activation,[7],-1.89%
CC(C)CO/N=C1/C[C@@H](O)[C@@H](O)[C@@H]2[C@@H]3C(=O)N(C4CCCCC4)C(=O)[C@H]3CC[C@H]12,activation,[7],-3.43%
Cc1cc2c(nc1C)CCCCN2C[C@H](O)CN1CCCc2nc(-c3ccc(Br)cc3)ccc21,activation,[7],-0.373%
CSCC[C@@H]1NC(=O)C/C=C\[C@@H](C)COC(=O)[C@@H](C)COC1=O,activation,[7],-8.61%
Cc1ccc2nc3nc4ccc[nH]c4cc3c2c1,activation,[7],-21.2%
CSCC[C@@H]1NC(=O)C/C=C\[C@@H](C)COC(=O)[C@H](C)COC1=O,activation,[7],5.76%
CCN1C(=O)[C@H]2[C@H]3[C@H](O)[C@H](O)C/C(=N/OCc4ccccc4)[C@H]3CC[C@@H]2C1=O,activation,[7],7.18%
COc1ccc(Cl)cc1Nc1nc(NCCO)nc(N2CCCC2)n1,outcome,[4],inactive
same,outcome,[5],inactive
O=C(N/N=C1/C[C@@H](O)[C@@H](O)[C@@H]2[C@@H]3C(=O)N(c4cccc(Oc5ccccc5)c4)C(=O)[C@H]3CC[C@@H]12)OCc1ccccc1,activation,[7],-0.0366%
COC(=O)C(C(=O)OC)[C@@H]1CCCC(=O)C1,activation,[7],-2.41%
CO[C@H]1COC(=O)C/C=C\[C@H](C)COC(=O)[C@@H](OCc2ccccc2)/C=C\[C@@H]1C,activation,[7],-11.2%
C[C@H](c1ccccc1)N1C(=O)[C@H]2[C@@H]3[C@H](O)[C@H](O)CC(=O)[C@H]3CC[C@H]2C1=O,activation,[7],0.807%
CC(C)(C)NCC(O)COc1cccc2c1CC(O)C(O)C2 (centres undefined),outcome,[6],inactive
COc1ccc(COC(=O)N/N=C2/C[C@@H](O)[C@@H](O)[C@@H]3[C@@H]4C(=O)N(Cc5ccc6c(c5)OCO6)C(=O)[C@H]4CC[C@H]23)cc1,activation,[7],-9.34%
O=C1C=C[C@@H](O)[C@H]2[C@@H]3C(=O)N(C[C@@H]4CCCO4)C(=O)[C@@H]3CC[C@H]12,activation,[7],-2.79%
c1ccc([C@H]2NCCc3c2[nH]c2ccccc32)cc1,activation,[7],-22.5%
C#CCCCO/N=C1/C[C@@H](O)[C@@H](O)[C@@H]2[C@@H]3C(=O)N(c4cccc(Oc5ccccc5)c4)C(=O)[C@H]3CC[C@@H]12,activation,[7],-6.82%
O=C(N/N=C1/C[C@@H](O)[C@@H](O)[C@@H]2[C@@H]3C(=O)N(c4cccc(Oc5ccccc5)c4)C(=O)[C@H]3CC[C@H]12)OCc1ccccc1,activation,[7],9.49%
CC(=O)OC1CCC2(C)C3=C(CCC2C1(C)C)[C@@]1(C)CCC(C(C)CCC=C(C)C)[C@@]1(C)CC3 (some centres undefined),outcome,[6],inactive
CC(C)[C@H](NC(=O)OC(C)(C)C)[C@@H](O)CC(=O)C(C)(C)C,activation,[7],3.44%
CC1(C)C(=O)C=C[C@]2(C)C1CC(=O)[C@]1(C)C2CC[C@@]2(C)C(c3ccoc3)OC(=O)C3O[C@@]321 (some centres undefined),outcome,[8],inactive
same,outcome,[6],inactive
CC(C)=CCC/C(C)=C/CO/N=C1/C[C@@H](O)[C@@H](O)[C@@H]2[C@@H]3C(=O)N(c4cccc(Oc5ccccc5)c4)C(=O)[C@H]3CC[C@@H]12,activation,[7],6.84%
CC(C)CO/N=C1/C[C@@H](O)[C@@H](O)[C@@H]2[C@@H]3C(=O)N(C4CCCCC4)C(=O)[C@H]3CC[C@@H]12,activation,[7],-7.25%
